Source: ChEMBL document CHEMBL2218924, “A broad activity screen in support of a chemogenomic map for kinase signalling research and drug discovery” (Biochem J, 2013)

Experiments:
[1] = biological target: Tyrosine-protein kinase Fer (Homo sapiens) (UniProt P16591); conditions: at 10 µM
[2] = biological target: Tyrosine-protein kinase Fes/Fps (Homo sapiens) (UniProt P07332); conditions: at 1 µM
[3] = biological target: Tyrosine-protein kinase Fes/Fps (Homo sapiens) (UniProt P07332); conditions: at 10 µM
[4] = biological target: Tyrosine-protein kinase Fgr (Homo sapiens) (UniProt P09769); conditions: at 1 µM
Tyrosine-protein kinase Fgr (Homo sapiens), sequence (P09769 2-529 limits assumed): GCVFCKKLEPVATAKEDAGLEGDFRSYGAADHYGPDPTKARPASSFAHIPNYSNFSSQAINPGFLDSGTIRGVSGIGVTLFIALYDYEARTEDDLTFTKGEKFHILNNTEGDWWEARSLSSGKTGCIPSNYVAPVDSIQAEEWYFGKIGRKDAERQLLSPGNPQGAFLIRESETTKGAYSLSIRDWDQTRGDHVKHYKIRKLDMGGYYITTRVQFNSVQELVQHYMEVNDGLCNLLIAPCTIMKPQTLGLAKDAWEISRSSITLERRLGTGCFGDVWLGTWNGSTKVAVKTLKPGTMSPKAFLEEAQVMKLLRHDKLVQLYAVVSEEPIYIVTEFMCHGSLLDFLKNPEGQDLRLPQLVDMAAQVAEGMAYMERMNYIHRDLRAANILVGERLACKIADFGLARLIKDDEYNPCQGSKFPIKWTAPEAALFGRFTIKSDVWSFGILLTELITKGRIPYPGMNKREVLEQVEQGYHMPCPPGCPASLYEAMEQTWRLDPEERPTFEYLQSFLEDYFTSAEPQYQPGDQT

[5] = biological target: Tyrosine-protein kinase Fgr (Homo sapiens) (UniProt P09769); conditions: at 10 µM
[6] = biological target: Vascular endothelial growth factor receptor 1 (Homo sapiens) (UniProt P17948); conditions: at 1 µM
Vascular endothelial growth factor receptor 1 (Homo sapiens), sequence (P17948 whole entry): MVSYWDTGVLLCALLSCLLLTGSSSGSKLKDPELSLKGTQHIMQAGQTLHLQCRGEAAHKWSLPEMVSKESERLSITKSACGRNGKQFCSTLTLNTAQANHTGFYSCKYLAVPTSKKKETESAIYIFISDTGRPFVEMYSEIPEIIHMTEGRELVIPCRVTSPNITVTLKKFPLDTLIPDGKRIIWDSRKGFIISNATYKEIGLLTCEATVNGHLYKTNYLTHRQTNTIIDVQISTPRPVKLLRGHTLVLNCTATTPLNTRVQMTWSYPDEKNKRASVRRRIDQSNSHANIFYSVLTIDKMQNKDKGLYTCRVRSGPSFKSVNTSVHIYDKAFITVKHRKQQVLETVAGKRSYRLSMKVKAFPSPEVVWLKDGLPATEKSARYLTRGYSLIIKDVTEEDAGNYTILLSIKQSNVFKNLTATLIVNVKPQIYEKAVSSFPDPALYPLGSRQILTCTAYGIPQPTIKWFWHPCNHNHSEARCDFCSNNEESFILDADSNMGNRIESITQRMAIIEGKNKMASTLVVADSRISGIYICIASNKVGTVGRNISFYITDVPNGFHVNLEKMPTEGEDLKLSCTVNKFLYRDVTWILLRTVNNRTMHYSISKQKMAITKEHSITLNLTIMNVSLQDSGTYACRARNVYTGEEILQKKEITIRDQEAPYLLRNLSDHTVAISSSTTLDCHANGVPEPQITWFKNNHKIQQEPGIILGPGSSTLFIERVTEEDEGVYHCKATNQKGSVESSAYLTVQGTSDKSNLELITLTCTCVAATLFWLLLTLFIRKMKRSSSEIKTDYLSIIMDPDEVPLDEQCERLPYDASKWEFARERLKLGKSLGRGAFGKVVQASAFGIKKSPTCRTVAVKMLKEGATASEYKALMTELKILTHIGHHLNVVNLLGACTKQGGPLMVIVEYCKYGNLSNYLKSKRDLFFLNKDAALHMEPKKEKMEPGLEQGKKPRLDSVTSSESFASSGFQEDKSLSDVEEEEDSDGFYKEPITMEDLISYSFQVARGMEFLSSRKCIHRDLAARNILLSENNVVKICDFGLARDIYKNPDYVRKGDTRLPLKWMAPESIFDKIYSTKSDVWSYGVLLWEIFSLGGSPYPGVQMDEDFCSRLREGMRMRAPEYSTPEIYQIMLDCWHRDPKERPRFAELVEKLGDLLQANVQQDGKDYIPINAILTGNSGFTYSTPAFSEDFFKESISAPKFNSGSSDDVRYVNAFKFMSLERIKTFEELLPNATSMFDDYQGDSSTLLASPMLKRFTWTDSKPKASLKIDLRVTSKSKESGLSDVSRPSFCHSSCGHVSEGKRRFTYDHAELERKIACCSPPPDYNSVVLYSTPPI

[7] = biological target: Vascular endothelial growth factor receptor 1 (Homo sapiens) (UniProt P17948); conditions: at 10 µM
[8] = biological target: Receptor-type tyrosine-protein kinase FLT3 (Homo sapiens) (UniProt P36888); conditions: at 1 µM
[9] = biological target: Receptor-type tyrosine-protein kinase FLT3 (Homo sapiens) (UniProt P36888); conditions: at 10 µM
[10] = biological target: Vascular endothelial growth factor receptor 3 (Homo sapiens) (UniProt P35916); conditions: at 1 µM
Vascular endothelial growth factor receptor 3 (Homo sapiens), sequence (P35916 whole entry): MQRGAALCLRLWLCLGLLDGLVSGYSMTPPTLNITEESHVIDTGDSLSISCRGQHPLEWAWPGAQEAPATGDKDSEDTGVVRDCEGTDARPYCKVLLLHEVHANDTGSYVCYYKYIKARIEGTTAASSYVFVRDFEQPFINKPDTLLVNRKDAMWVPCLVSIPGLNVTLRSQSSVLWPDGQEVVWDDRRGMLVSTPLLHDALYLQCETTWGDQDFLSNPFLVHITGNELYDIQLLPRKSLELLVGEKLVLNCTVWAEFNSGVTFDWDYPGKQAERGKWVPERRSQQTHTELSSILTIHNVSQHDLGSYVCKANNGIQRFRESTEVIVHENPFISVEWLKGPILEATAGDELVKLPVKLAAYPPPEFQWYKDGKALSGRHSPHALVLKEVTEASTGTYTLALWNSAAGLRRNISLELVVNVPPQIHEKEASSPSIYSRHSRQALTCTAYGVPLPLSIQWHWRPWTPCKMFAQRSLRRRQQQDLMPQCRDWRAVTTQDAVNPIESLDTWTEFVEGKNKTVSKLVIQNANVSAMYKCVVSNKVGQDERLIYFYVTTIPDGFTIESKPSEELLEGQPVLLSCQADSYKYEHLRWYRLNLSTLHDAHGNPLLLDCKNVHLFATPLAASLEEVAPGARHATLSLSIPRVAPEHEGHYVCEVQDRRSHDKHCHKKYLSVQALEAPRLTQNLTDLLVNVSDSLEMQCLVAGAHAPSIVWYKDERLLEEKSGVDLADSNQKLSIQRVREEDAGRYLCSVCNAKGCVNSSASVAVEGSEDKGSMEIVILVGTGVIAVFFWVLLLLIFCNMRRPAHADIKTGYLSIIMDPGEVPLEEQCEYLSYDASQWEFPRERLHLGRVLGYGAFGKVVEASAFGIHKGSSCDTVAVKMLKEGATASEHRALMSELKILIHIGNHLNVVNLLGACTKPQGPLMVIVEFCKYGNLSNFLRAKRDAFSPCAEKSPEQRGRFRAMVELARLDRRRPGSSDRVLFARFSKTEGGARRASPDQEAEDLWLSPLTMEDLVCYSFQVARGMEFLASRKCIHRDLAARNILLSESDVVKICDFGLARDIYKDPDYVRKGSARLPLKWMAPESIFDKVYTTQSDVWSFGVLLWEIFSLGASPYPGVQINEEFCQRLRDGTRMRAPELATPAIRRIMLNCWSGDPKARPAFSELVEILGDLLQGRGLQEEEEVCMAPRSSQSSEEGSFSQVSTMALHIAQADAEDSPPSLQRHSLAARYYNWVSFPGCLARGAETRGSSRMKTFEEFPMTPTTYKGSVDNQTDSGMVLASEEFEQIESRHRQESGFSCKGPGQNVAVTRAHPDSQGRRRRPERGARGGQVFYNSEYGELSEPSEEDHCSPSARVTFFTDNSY

Tyrosine-protein kinase Fes/Fps (Homo sapiens), sequence (P07332 whole entry): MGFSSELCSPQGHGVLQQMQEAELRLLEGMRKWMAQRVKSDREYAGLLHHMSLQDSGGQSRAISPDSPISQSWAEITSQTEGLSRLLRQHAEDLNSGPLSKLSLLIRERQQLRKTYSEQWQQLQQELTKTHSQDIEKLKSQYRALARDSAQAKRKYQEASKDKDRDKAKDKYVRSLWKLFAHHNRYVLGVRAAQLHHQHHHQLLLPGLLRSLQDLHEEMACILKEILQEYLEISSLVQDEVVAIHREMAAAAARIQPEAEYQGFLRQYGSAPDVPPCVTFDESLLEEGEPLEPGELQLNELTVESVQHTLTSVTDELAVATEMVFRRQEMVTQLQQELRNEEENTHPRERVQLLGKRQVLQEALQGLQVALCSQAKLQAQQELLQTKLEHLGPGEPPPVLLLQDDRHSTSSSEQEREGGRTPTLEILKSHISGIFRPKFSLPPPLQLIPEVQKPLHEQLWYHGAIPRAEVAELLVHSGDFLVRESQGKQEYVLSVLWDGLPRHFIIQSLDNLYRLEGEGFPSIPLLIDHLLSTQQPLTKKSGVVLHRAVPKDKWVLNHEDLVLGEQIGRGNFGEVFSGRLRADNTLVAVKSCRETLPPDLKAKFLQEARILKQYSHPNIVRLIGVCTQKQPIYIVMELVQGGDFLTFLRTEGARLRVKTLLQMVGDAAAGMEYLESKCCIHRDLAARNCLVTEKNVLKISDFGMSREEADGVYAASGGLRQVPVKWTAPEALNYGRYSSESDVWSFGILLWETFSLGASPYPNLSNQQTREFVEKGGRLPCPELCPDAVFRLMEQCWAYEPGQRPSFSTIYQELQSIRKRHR
Tyrosine-protein kinase Fer (Homo sapiens), sequence (P16591 whole entry, looked up): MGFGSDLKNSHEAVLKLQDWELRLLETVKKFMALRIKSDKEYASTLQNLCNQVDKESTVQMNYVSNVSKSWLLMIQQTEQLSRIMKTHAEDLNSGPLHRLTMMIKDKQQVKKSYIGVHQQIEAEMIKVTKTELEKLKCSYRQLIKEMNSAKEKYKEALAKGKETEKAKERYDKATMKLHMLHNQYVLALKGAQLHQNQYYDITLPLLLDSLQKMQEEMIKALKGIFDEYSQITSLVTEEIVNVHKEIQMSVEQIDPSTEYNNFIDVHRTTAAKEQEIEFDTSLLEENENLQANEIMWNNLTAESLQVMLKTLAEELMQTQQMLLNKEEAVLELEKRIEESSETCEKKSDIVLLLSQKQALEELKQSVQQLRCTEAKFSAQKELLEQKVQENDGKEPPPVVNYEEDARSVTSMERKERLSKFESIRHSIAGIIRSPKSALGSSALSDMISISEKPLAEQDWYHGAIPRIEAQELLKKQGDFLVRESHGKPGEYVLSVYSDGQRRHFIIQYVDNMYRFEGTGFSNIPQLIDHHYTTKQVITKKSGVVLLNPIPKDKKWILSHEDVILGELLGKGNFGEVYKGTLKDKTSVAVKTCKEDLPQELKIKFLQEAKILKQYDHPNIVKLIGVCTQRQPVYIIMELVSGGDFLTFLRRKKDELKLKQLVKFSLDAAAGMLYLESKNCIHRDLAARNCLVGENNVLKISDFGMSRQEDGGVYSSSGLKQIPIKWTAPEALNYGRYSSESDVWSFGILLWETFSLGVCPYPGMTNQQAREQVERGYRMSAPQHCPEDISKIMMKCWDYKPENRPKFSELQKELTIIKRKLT

SMILES	residual activity [1]	residual activity [2]	residual activity [3]	residual activity [4]	residual activity [5]	residual activity [6]	residual activity [7]	residual activity [8]	residual activity [9]	residual activity [10]
COc1cc2ncnc(Nc3ccc(Oc4ccccc4)cc3)c2cc1OC	76%	102%	90%	7%	2%	18%	4%	39%	11%	7%
CC[n+]1c(/C=C/N(C)c2ccccc2)n(-c2ccccc2)c2ccc(-c3nc4ccccc4s3)cc21	59%	121%	105%	98%	88%	105%	83%	77%	26%	89%
O=C1NC(=O)c2c1c1c3ccccc3[nH]c1c1[nH]c3cc(Br)ccc3c21	86%	100%	96%	100%	91%	30%	17%	41%	27%	4%
Oc1ccc(-c2nc(-c3ccc(F)cc3)c(-c3ccncc3)[nH]2)cc1	93%	107%	99%	93%	40%	83%	26%	87%	85%	90%
Cc1cc(Nc2nc(-c3ccccc3)nc3ccccc23)n[nH]1	6%	58%	21%	18%	2%	0%	1%	2%	1%	0%
Cc1nc(-c2ccccc2)c(-c2ccncc2)o1	105%	108%	120%	95%	92%	89%	60%	69%	28%	-1%
O=C1NC(=O)/C(=C/c2ccc3c(c2)OC(F)(F)O3)S1	86%	128%	90%	105%	101%	92%	85%	89%	83%	98%
N#Cc1cnc2cnc(NCc3cccnc3)cc2c1Nc1ccc(F)c(Cl)c1	95%	19%	12%	11%	4%	14%	7%	2%	0%	8%
NC(=O)c1ccc2[nH]c(-c3ccc(Oc4ccc(Cl)cc4)cc3)nc2c1	89%	97%	87%	99%	90%	82%	39%	65%	27%	69%
CCC(=O)Nc1ccc2ncnc(Nc3cccc(Br)c3)c2c1	91%	115%	78%	102%	76%	86%	83%	120%	107%	85%
Ic1cccc(CSc2nnc(-c3ccncc3)o2)c1	100%	88%	92%	80%	81%	26%	19%	30%	19%	22%
Oc1ccc(Nc2nc(-c3ccc(Cl)cc3)cs2)cc1	100%	106%	95%	96%	93%	99%	77%	70%	56%	45%
CC(C)n1cnc2c(NCc3ccccc3)nc(NCCCO)nc21	103%	94%	51%	103%	103%	94%	87%	89%	78%	87%
CCOc1cc2ncnc(Nc3cccc(Br)c3)c2cc1OCC	85%	112%	80%	54%	10%	54%	6%	101%	40%	36%
O=C1NC(=O)c2cc(Nc3ccc(F)cc3)c(Nc3ccc(F)cc3)cc21	86%	112%	69%	89%	44%	77%	66%	107%	73%	84%
O=C1NC(=O)/C(=C\c2ccc3nccnc3c2)S1	94%	108%	85%	107%	89%	88%	78%	94%	76%	98%
CO[C@H]1C[C@@H]2CC[C@@H](C)[C@@](O)(O2)C(=O)C(=O)N2CCCC[C@H]2C(=O)O[C@H]([C@H](C)C[C@@H]2CC[C@@H](O)[C@H](OC)C2)CC(=O)[C@H](C)/C=C(\C)[C@@H](O)[C@@H](OC)C(=O)[C@H](C)C[C@H](C)/C=C/C=C/C=C/1C	95%	106%	84%	98%	99%	88%	96%	100%	96%	99%

SMILES	residual activity [1]	residual activity [2]	residual activity [3]	residual activity [4]	residual activity [5]	residual activity [6]	residual activity [7]	residual activity [8]	residual activity [9]	residual activity [10]
O=C1c2ccccc2-[n+]2ccc3c([nH]c4ccccc43)c21	90%	89%	88%	92%	85%	79%	67%	87%	52%	76%
CCN(CC)C(=O)c1ccc(Nc2nc(OCC3CCCCC3)c3nc[nH]c3n2)cc1	6%	61%	9%	55%	7%	33%	2%	5%	1%	0%
O=c1c2ccccc2[nH]c(=S)n1CCN1CCC(=C(c2ccc(F)cc2)c2ccc(F)cc2)CC1	89%	117%	93%	110%	91%	97%	98%	81%	57%	89%
O=C(O)c1ccc2c3c1cccc3c(=O)n1c3ccccc3nc21	5%	98%	71%	97%	87%	92%	81%	50%	22%	74%
Nc1cccc(-c2cc3c(Oc4cccc(O)c4)ncnc3[nH]2)c1	10%	13%	1%	0%	2%	0%	0%	22%	1%	-1%
O=C(Nc1cccc(Nc2cc(Nc3cccc(C(F)(F)F)c3)ncn2)c1)C1CC1	92%	113%	86%	90%	81%	99%	61%	108%	128%	97%
Cn1nc2c3c(cccc31)C(=O)c1ccccc1-2	76%	98%	94%	98%	89%	75%	52%	50%	20%	57%
COc1cc2ncnc(Nc3ccc(O)c(Br)c3)c2cc1OC	84%	95%	65%	39%	6%	29%	4%	49%	2%	14%
COc1ccc(S(=O)(=O)N(CCO)c2ccccc2CN(C)C/C=C/c2ccc(Cl)cc2)cc1	91%	96%	89%	95%	80%	100%	92%	104%	62%	90%
COc1cccc(-c2cc(=O)c3ccccc3o2)c1N	101%	94%	107%	97%	100%	101%	92%	87%	85%	95%
Oc1n[nH]c2nnc(-c3c(-c4ccccc4)nn4ccccc34)cc12	91%	92%	108%	89%	95%	86%	80%	76%	63%	89%
O=C(Nc1cccc(Nc2nccc(Nc3cccc(C(F)(F)F)c3)n2)c1)C1CC1	59%	84%	68%	59%	67%	59%	6%	45%	3%	55%
CC#CC(=O)Nc1cc2c(Nc3ccc(F)c(Cl)c3)ncnc2cn1	94%	118%	81%	105%	95%	94%	101%	96%	85%	98%
CNc1cc2c(Nc3cccc(Br)c3)ncnc2cn1	90%	116%	92%	73%	60%	87%	58%	119%	107%	87%
COc1cc2ncnc(N3CCN(C(=O)Nc4ccc(Oc5ccccc5)cc4)CC3)c2cc1OC	88%	98%	86%	96%	97%	56%	21%	37%	18%	31%
Cn1cnc2cc3c(Nc4cccc(Br)c4)ncnc3cc21	93%	132%	83%	63%	35%	43%	18%	113%	58%	40%
